Laboratory results reported in PubChem BioAssay AID1508625 (Wald Lab, School of Medicine, Case Western Reserve …, 2021).

Assay: enhancers of NK cell killing of ovarian tumor cells, primary screen, imaging, OVCAR3, primary NK cells, calcein-AM imaging (AID 1508625);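 further: compound given to NK cells 16 h before adding targets at 1.5 to 1 ratio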
Settings: OVCAR3 lysis by primary NK cells, at 5 µM; z-score: measured here: robust Z-score, single-point normalisation

| Structure (SMILES) | corrected activity, negative = more killing | z-score |
| --- | --- | --- |
| Cc1cc(Cl)ccc1OCC(=O)Nc1cccc2c1C(=O)c1ccccc1C2=O | -3.52% | -1.45 |
| C=CCN1C(=O)C(=Cc2ccc(OCc3ccccc3Cl)c(OC)c2)SC1=S | -6.24% | -1.98 |
| O=[N+]([O-])c1ccc(CNC2CCCC2)cc1 | -5.52% | -1.76 |
| CCC(C)NC(=O)Cn1c(=O)n(-c2cc(OC)cc(OC)c2)c(=O)c2sccc21 (centres undefined) | -7.6% | -2.16 |
| CC(C)(C)c1ccc(C(=O)CC2(O)C(=O)Nc3ccc(Cl)cc32)cc1 (centres undefined) | -2.41% | -0.898 |
| Cc1ccc([N+](=O)[O-])cc1NS(=O)(=O)c1ccc(Cl)cc1 | 4.17% | 1.33 |
| CN(C)CCSc1nnnn1-c1ccccc1 | -4.18% | -1.86 |
| COc1ccccc1CNC(=O)CCS(=O)(=O)Cc1ccccc1C | -4.37% | -1.18 |
| Cc1ccc(-n2c(C)cc(C(=S)N3CCOCC3)c2C)cc1Cl | -4.03% | -1.54 |
| COc1cc(OC)c(OC)cc1CN1CCN(C(=O)c2ccncc2)CC1 | -2.22% | -0.992 |
| O=C(c1cccc(F)c1)N1CCN=C1SCc1ccc(Br)cc1 | -4.87% | -1.2 |
| COc1ccc(CNC(=O)Cn2c(=S)[nH]c3ccccc3c2=O)cc1 | -4.59% | -1.22 |
| O=C1OC(c2ccccc2Cl)=NC1=Cc1cccs1 | -0.515% | -0.219 |
| CC(C)NC1CCCc2c1[nH]c1ccc([N+](=O)[O-])cc21 (centres undefined) | -0.558% | -0.244 |
| COc1ccccc1C1C(=C(O)c2ccccc2)C(=O)C(=O)N1CC(C)O (centres undefined) | -4.26% | -1.62 |
| O=c1cc(-c2ccc([N+](=O)[O-])cc2)nc2c(-c3ccc(Cl)cc3)c(Cc3ccccc3)[nH]n12 | -1.76% | -0.911 |
| CC(=O)CSc1nc(-c2cccs2)cc(C(F)(F)F)c1C#N | -1.56% | -0.485 |
| CC1C(=O)NN=C1C(=O)NN=Cc1cccnc1 (centres undefined) | -3.57% | -1.56 |
| COc1ccc(OC)c(-n2c(=S)[nH]c3cc(C(=O)Nc4ccc5c(c4)CCC5)ccc3c2=O)c1 | -3.65% | -1.16 |
| O=C(Nc1ccc2oc(-c3cccc4c(Br)cccc34)nc2c1)c1ccccc1[N+](=O)[O-] | -6.04% | -2.14 |
| O=c1oc(-c2ccc(Oc3ccc([N+](=O)[O-])cc3)cc2)nc2ccccc12 | -1.57% | -0.62 |

| Structure (SMILES) | corrected activity, negative = more killing | z-score |
| --- | --- | --- |
| Cc1ccc(S(=O)(=O)n2nnc3ccccc32)c(C)c1C | -4.06% | -1.51 |
| CC1(C(=O)NCC2CCCO2)CCC(=O)N1CCc1ccccc1 (centres undefined) | -6.77% | -1.92 |
| O=C(Oc1ccc(C(=S)N2CCCCC2)cc1)c1ccccc1 | -2.77% | -0.857 |
| COc1cccc(C(=O)N2CCN(CC3CC=CCC3)CC2)c1OC (centres undefined) | -3.28% | -1.46 |
| CC(C)(C)C1CCC(=O)C(C2(O)C(=O)Nc3ccc(Br)cc32)C1 (centres undefined) | -3.34% | -0.998 |
| O=C1C2C3C=CC(CC3)C2C(=O)N1c1ccccc1[N+](=O)[O-] (centres undefined) | -2.44% | -1.04 |
| CC(=O)Oc1ccc(-c2nc3ccc(OC(C)=O)cc3c(=O)o2)cc1 | -3.33% | -1.44 |
| Cc1cccc(OCCn2c(=N)n(CC(N)=O)c3ccccc32)c1 | -6.66% | -1.99 |
| CC(C(=O)NCCC1=CCCCC1)c1ccc([N+](=O)[O-])cc1 (centres undefined) | -0.521% | -0.29 |
| CCOc1ccc(C2C(=C(O)c3ccc(Cl)cc3)C(=O)C(=O)N2c2nc3ccccc3s2)cc1 (centres undefined) | -4.47% | -1.71 |
| O=C1CSc2ccc(S(=O)(=O)N3CCOCC3)cc2N1 | -4.98% | -1.34 |
| COc1cc(C=NS(=O)(=O)c2cccs2)cc(Br)c1O | -1.94% | -0.74 |
| O=C(c1ccccc1F)N1CCN(c2cc(N3CCCCC3)c(F)cc2[N+](=O)[O-])CC1 | -2.72% | -0.843 |
| Cc1cc(C)n(C(=O)c2nn(C)cc2I)n1 | -2.43% | -0.913 |
| Cc1ccc(Nc2nc(C)cc(C)c2C(N)=O)cc1 | -3.73% | -1.66 |
| COc1ccc(-c2ccc3c(N)c(C(=O)Nc4ccc(C(C)=O)cc4)sc3n2)cc1 | -4.48% | -1.34 |
| Cc1ccc(C(=O)Nc2ccc3nn(-c4cccc(Cl)c4)nc3c2)cc1[N+](=O)[O-] | -0.361% | -0.128 |
| COc1ccc2cc3cc(C(=O)N(C)c4cc(C)ccc4C)oc3nc2c1 | -6.86% | -1.68 |
| COc1ccc(-c2coc3c(C)c4oc(=O)c5c(c4cc23)CCC5)cc1 | -3.7% | -1.1 |
| COc1ccc(-c2ccc3c(N)c(C(=O)NCc4ccc(C(F)(F)F)cc4)sc3n2)cc1 | -1.13% | -0.339 |
| CCSc1nnc(NC(=O)CSc2nc3c(c(=O)n2-c2ccccc2OC)SCC3)s1 | -4.89% | -1.22 |
